Measured values as given in PMC7862700, “An all-to-all approach to the identification of sequence-specific readers for epigenetic DNA modifications on cytosine”.

Experiments:
Assay in all cases: DAPPL (digital affinity profiling via proximity ligation, sequencing); 10 mM Tris-HCl pH 7.5, 50 mM NaCl, 1 mM DTT, 4% glycerol, room temperature, 30 min; GST-TFs on glutathione beads, 16-mer random dsDNA library, 0.1% formaldehyde crosslink after washing; high values mean tight binding
FLI1 = target: T1, FLI1 (Homo sapiens, UniProt Q01543 1-452); settings: protein: recombinant; tags: N-terminal GST; dsDNA, one strand shown
T1 sequence: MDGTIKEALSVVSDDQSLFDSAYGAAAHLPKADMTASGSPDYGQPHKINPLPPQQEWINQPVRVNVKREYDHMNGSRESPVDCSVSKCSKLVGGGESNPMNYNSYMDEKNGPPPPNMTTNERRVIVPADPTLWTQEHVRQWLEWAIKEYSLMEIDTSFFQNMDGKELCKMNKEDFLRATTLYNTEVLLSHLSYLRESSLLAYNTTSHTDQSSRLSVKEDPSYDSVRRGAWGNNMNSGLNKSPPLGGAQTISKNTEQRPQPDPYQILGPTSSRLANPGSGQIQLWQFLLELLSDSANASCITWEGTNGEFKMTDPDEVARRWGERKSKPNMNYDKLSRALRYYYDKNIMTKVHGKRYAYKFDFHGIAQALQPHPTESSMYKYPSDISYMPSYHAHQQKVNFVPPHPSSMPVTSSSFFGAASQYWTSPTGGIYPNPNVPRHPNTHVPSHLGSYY
How it was run: (§1)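 A tag-only sample was pooled with DNA-barcoded human transcription factors that had been expressed in yeast as GST fusions and captured on glutathione beads. The pools were incubated for 30 min at room temperature with 200 nmole of a random double-stranded 16-mer DNA library in Tris/NaCl/DTT/glycerol buffer, then washed, crosslinked with 0.1% formaldehyde, proximity-ligated (BsaI/T4 ligase, 1 h, 37 °C), PCR-amplified and sequenced on an Illumina NextSeq500. Binding signal is each hexamer's read frequency for a factor divided by its frequency for the tag-only sample.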

ELK1 = target: T2, ELK1 (Homo sapiens, UniProt P19419 1-428); settings: protein: recombinant; tags: N-terminal GST; dsDNA, one strand shown
T2 sequence: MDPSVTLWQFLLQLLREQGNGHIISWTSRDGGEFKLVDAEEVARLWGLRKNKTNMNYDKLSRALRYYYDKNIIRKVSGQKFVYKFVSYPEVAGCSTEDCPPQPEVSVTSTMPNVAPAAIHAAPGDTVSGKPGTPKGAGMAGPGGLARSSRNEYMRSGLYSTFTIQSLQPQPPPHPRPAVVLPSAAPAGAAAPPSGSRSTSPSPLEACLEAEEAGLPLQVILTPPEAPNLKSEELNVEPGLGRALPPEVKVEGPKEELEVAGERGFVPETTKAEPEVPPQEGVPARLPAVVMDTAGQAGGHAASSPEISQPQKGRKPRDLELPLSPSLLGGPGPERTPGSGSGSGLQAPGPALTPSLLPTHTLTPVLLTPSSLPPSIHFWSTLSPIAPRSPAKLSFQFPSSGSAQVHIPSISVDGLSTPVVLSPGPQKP
How it was run: as §1

GABPA = target: T3, GABPA (Homo sapiens, UniProt Q06546 1-454); settings: protein: recombinant; tags: N-terminal GST; dsDNA, one strand shown
T3 sequence: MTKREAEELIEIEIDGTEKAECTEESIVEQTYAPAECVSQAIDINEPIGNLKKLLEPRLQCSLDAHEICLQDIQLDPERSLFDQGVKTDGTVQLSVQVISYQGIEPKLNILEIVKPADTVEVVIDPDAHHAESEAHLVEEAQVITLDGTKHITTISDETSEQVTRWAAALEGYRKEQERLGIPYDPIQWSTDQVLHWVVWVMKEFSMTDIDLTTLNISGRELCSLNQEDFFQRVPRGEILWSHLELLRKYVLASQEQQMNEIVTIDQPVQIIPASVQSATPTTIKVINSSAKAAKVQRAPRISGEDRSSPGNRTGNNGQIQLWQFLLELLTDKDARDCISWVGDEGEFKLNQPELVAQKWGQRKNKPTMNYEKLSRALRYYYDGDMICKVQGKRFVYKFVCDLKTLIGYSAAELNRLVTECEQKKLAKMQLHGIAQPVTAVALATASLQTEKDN
How it was run: as §1

ERG = target: T4, ERG (Homo sapiens, UniProt P11308 1-479); settings: protein: recombinant; tags: N-terminal GST; dsDNA, one strand shown
T4 sequence: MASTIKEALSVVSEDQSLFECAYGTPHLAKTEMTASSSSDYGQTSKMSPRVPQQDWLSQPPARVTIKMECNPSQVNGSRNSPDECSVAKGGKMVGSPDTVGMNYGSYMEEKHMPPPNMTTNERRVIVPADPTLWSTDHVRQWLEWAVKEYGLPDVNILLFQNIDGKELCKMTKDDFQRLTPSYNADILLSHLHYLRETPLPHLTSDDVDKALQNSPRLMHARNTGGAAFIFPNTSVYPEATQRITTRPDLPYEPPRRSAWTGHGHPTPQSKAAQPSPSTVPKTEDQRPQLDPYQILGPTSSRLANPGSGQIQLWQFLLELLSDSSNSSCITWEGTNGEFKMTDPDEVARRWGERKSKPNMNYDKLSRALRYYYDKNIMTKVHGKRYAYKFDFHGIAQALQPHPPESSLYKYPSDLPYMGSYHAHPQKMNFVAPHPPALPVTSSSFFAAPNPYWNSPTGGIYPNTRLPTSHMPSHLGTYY
How it was run: as §1

ELF1 = ELF1 (Homo sapiens, UniProt P32519 1-619); settings: protein: recombinant; tags: N-terminal GST; dsDNA, one strand shown
How it was run: as §1

EHF = target: T5, EHF (Homo sapiens, UniProt Q9NZC4 1-300); settings: protein: recombinant; tags: N-terminal GST; dsDNA, one strand shown
T5 sequence: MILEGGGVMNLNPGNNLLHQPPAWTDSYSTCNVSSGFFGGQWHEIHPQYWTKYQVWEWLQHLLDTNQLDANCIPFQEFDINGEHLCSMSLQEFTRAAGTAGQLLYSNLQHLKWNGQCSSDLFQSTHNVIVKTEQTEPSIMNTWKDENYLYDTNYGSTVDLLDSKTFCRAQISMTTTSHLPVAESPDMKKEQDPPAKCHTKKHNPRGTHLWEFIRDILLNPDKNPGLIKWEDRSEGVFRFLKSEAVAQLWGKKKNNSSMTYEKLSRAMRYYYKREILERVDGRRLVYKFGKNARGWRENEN
How it was run: as §1

SPI1 = SPI1 (Homo sapiens, UniProt P17947 1-270); settings: protein: recombinant; tags: N-terminal GST; dsDNA, one strand shown
How it was run: as §1

SPIB = SPIB (Homo sapiens, UniProt Q01892 1-262); settings: protein: recombinant; tags: N-terminal GST; dsDNA, one strand shown
How it was run: as §1

ELK3 = target: T6, ELK3 (Homo sapiens, UniProt P41970 1-407); settings: protein: recombinant; tags: N-terminal GST; dsDNA, one strand shown
T6 sequence: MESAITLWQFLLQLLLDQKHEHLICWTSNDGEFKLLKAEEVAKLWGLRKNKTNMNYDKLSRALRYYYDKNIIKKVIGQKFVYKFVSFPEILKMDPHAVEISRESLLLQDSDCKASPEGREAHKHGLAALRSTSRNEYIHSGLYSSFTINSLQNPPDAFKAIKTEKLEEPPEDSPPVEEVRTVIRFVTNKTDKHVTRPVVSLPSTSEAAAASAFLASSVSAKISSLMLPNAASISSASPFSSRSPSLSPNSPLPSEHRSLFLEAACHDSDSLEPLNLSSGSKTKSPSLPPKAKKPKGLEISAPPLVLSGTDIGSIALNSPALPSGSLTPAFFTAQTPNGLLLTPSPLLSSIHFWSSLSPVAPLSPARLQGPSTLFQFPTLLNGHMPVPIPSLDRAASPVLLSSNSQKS
How it was run: as §1

FEV = target: T7, FEV (Homo sapiens, UniProt Q99581 1-238); settings: protein: recombinant; tags: N-terminal GST; dsDNA, one strand shown
T7 sequence: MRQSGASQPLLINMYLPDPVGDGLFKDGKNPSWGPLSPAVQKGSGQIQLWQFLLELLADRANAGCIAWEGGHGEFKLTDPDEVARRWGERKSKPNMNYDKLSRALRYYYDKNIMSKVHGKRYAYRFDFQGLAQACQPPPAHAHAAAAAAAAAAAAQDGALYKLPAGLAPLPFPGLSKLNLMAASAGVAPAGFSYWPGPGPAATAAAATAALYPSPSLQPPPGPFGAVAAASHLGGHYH
How it was run: as §1

ETV5 = ETV5 (Homo sapiens, UniProt P41161 1-510); settings: protein: recombinant; tags: N-terminal GST; dsDNA, one strand shown
How it was run: as §1

HSF1 = HSF1 (Homo sapiens, UniProt Q00613 1-529); settings: protein: recombinant; tags: N-terminal GST; chain copies: 3; dsDNA, one strand shown
How it was run: as §1

SPIC = target: T8, SPIC (Homo sapiens, UniProt Q8N5J4 1-248); settings: protein: recombinant; tags: N-terminal GST; dsDNA, one strand shown
T8 sequence: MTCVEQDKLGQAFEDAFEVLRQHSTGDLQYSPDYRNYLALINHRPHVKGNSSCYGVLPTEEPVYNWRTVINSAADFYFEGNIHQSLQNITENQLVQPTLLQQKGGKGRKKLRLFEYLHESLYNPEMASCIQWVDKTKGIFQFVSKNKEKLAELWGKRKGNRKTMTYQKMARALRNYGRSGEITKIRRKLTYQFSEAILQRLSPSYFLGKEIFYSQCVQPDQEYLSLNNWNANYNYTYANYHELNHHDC
How it was run: as §1

ELF4 = ELF4 (Homo sapiens, UniProt Q99607 1-663); settings: protein: recombinant; tags: N-terminal GST; dsDNA, one strand shown
How it was run: as §1

ELK4 = target: T9, ELK4 (Homo sapiens, UniProt P28324-2 1-405); settings: protein: recombinant; tags: N-terminal GST; dsDNA, one strand shown
T9 sequence: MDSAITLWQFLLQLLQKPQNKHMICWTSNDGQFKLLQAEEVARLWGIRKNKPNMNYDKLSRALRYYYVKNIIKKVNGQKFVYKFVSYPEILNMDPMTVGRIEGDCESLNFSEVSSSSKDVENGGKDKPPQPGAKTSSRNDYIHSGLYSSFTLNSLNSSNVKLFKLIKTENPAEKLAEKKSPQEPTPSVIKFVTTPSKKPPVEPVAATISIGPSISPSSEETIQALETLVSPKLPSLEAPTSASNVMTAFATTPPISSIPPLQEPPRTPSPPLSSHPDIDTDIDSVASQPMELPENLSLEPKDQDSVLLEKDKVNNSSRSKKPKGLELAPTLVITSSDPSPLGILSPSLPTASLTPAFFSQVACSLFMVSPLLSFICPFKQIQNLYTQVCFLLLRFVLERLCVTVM
How it was run: as §1

ETV2 = target: T10, ETV2 (Homo sapiens, UniProt O00321 1-342); settings: protein: recombinant; tags: N-terminal GST; dsDNA, one strand shown
T10 sequence: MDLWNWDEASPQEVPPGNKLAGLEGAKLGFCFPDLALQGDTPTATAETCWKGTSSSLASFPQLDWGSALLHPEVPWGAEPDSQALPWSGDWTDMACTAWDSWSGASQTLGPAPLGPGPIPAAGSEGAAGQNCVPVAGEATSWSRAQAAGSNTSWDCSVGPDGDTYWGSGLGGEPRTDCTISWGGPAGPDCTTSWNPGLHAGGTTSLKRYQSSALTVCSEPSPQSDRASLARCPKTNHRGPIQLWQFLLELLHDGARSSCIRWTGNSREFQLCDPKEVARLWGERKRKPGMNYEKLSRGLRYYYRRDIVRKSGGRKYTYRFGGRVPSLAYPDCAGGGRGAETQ
How it was run: as §1

ELF3 = target: T11, ELF3 (Homo sapiens, UniProt P78545 1-371); settings: protein: recombinant; tags: N-terminal GST; dsDNA, one strand shown
T11 sequence: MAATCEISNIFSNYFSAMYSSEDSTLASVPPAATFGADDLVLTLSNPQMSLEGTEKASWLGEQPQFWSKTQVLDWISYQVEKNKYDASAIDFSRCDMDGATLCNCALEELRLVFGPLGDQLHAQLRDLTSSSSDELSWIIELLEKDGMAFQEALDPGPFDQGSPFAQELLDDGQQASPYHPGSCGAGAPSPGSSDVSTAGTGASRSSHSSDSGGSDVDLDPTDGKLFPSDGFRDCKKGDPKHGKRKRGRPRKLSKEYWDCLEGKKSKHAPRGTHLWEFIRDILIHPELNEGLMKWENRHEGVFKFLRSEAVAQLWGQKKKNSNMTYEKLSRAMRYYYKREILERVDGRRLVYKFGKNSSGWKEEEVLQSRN
How it was run: as §1

CRX = CRX (Homo sapiens, UniProt O43186 1-299); settings: protein: recombinant; tags: N-terminal GST; dsDNA, one strand shown
How it was run: as §1

ETV1 = ETV1 (Homo sapiens, UniProt P50549 1-477); settings: protein: recombinant; tags: N-terminal GST; dsDNA, one strand shown
How it was run: as §1

Sequence of CRX (O43186 whole entry): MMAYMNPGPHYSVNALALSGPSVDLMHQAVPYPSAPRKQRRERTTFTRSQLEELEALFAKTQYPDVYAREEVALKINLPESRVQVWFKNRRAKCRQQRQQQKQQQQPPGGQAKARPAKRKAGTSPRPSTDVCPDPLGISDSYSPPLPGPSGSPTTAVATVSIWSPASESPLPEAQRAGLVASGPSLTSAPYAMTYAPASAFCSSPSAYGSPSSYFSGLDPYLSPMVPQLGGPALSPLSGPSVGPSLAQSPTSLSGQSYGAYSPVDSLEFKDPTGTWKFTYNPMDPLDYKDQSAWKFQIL
Sequence of ELF4 (Q99607 whole entry): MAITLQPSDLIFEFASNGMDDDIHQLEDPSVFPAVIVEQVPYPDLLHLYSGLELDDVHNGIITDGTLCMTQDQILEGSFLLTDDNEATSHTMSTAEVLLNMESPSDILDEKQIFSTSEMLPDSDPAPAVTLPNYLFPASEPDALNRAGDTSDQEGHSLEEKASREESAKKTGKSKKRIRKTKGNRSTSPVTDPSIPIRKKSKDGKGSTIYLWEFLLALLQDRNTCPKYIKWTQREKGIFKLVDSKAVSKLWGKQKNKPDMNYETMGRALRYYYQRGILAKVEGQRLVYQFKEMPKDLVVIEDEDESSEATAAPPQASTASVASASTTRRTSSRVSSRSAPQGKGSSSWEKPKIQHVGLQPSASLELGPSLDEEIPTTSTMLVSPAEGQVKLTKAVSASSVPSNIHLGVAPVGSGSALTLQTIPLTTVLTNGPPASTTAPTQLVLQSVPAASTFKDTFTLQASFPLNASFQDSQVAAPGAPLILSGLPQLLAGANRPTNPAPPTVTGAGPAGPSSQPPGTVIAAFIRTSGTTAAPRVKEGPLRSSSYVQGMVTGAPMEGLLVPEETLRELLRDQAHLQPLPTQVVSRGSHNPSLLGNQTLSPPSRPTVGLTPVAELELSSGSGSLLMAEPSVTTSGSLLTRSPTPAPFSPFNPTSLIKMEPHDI
Sequence of ELF1 (P32519 whole entry): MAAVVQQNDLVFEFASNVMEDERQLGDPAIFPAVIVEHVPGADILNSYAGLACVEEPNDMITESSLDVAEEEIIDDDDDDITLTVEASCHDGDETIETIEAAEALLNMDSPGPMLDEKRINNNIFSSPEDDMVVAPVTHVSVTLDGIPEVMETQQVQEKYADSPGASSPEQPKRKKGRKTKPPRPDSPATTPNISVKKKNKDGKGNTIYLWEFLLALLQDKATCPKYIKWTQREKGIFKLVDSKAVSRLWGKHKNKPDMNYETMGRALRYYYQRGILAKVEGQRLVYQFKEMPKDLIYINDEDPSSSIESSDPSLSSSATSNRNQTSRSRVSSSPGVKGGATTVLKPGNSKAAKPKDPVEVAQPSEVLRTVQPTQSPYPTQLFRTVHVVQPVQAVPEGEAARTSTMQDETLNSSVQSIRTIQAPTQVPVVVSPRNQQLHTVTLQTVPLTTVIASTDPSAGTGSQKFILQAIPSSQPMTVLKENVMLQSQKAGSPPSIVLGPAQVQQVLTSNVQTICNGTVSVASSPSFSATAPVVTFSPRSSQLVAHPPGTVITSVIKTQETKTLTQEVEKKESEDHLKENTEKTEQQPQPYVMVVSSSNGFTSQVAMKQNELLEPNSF
Sequence of ETV1 (P50549 whole entry): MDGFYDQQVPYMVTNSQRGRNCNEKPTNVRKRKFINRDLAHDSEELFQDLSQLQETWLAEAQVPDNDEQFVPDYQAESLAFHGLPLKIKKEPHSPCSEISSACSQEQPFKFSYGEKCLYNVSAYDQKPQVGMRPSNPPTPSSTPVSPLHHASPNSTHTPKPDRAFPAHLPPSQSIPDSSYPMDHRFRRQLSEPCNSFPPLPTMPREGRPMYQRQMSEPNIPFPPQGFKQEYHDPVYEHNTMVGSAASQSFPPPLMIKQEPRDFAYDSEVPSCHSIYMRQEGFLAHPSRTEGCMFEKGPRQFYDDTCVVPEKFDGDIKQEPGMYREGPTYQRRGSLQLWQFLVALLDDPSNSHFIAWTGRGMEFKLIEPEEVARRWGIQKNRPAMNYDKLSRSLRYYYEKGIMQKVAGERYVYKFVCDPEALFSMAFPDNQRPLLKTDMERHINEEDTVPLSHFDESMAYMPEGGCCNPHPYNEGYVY
Sequence of HSF1 (Q00613 whole entry): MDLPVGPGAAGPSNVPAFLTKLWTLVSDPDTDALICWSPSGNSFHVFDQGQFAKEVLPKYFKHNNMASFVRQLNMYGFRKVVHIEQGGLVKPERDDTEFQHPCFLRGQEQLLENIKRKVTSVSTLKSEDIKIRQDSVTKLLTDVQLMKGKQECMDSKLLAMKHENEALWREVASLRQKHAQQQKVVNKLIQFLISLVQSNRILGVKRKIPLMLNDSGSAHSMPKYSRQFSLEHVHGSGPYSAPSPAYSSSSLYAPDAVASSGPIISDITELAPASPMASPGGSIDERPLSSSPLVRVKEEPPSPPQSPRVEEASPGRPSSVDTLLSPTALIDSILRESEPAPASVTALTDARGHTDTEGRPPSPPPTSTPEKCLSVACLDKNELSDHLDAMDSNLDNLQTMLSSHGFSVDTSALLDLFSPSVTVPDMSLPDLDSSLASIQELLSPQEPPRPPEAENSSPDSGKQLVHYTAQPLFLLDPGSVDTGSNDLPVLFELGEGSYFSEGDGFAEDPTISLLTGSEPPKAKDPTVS
Sequence of SPIB (Q01892 whole entry): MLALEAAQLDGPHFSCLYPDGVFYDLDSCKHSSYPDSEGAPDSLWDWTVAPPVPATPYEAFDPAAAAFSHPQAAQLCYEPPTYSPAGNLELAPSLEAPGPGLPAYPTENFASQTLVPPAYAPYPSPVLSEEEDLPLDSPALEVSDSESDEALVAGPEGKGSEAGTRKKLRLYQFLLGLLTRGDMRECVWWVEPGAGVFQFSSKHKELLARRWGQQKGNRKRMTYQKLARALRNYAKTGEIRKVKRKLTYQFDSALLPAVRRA
Sequence of ETV5 (P41161 whole entry): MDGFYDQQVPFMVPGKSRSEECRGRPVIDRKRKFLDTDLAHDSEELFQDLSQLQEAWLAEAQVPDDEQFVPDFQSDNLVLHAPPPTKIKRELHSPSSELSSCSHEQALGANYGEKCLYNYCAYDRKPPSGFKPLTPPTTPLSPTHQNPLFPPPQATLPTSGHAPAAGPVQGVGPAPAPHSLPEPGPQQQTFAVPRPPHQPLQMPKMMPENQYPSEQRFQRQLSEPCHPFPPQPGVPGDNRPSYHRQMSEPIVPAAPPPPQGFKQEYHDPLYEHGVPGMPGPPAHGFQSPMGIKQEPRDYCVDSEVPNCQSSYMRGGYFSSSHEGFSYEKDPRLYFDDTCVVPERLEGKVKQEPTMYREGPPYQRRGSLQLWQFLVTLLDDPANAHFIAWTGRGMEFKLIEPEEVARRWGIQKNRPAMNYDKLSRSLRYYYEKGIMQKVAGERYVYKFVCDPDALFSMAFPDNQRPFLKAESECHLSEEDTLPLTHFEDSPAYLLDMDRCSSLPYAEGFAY

ATGTAA
binding signal (FLI1): 1.38 fold enrichment (6-mer frequency, TF over GST control) | binding signal (ELK1): 1.29 fold enrichment (6-mer frequency, TF over GST control) | binding signal (GABPA): 1.13 fold enrichment (6-mer frequency, TF over GST control) | binding signal (ERG): 1.29 fold enrichment (6-mer frequency, TF over GST control) | binding signal (ELF1): 1.23 fold enrichment (6-mer frequency, TF over GST control) | binding signal (EHF): 1.32 fold enrichment (6-mer frequency, TF over GST control) | binding signal (SPI1): 1.23 fold enrichment (6-mer frequency, TF over GST control) | binding signal (SPIB): 1.33 fold enrichment (6-mer frequency, TF over GST control) | binding signal (ELK3): 1.22 fold enrichment (6-mer frequency, TF over GST control) | binding signal (FEV): 1.2 fold enrichment (6-mer frequency, TF over GST control) | binding signal (ETV5): 1.24 fold enrichment (6-mer frequency, TF over GST control) | binding signal (HSF1): 1.28 fold enrichment (6-mer frequency, TF over GST control) | binding signal (SPIC): 1.17 fold enrichment (6-mer frequency, TF over GST control) | binding signal (ELF4): 1.23 fold enrichment (6-mer frequency, TF over GST control) | binding signal (ELK4): 1.28 fold enrichment (6-mer frequency, TF over GST control) | binding signal (ETV2): 1.15 fold enrichment (6-mer frequency, TF over GST control) | binding signal (ELF3): 1.39 fold enrichment (6-mer frequency, TF over GST control) | binding signal (CRX): 1.41 fold enrichment (6-mer frequency, TF over GST control) | binding signal (ETV1): 1.27 fold enrichment (6-mer frequency, TF over GST control)
